The results in this text go back to PubChem BioAssay (NCATS).

Values joined by “and” are separate entries in the source; they are usually repeats but may differ in a detail not shown here. Identical values can stand only once. Values without a mark were called inactive. Results filed as inconclusive are left out. Active and inactive are the calls of the source. Unless noted, calls follow the shape of the dose curve; as a rule, active = well fitted curve in the direction sought with a large enough effect; inconclusive = small, poorly fitted or top-dose-only effect, or another doubt; inactive = no such curve, though single readings can be large; an effect the other way counts as inactive or inconclusive.

One test relates to PA-1. Description: Primary qHTS to identify gynecologic anti-cancer compounds using libraries of approved drugs and bioactive compounds (AID 1345084). Also: nearly all actives have a fitted effect of over 55% in size. Also: potency is read from the fitted curve at half-maximal effect. The settings on record: Gynecologic cancer cell panel viability, ATPlite luminescence, 48 h; series mostly up to 57.5 µM. In short, it runs like this:
(§1)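 Luminescence from the ATPlite ATP-monitoring reagent indicates viable cell number; lower signal means cytotoxicity. Cells received compound 16 h after seeding and were exposed for 48 h across five concentrations.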
A general note: Quantitative high-throughput screening tests each substance at several concentrations.

Another test concerns Tov-21-G. Described as above. The settings on record: Gynecologic cancer cell panel viability, ATPlite luminescence, 48 h; series mostly up to 57.5 µM. The procedure, abridged:
as §1
(ATP-based viability assays read luminescence as a measure of living cells.)

A further test relates to Tov112D. Described as above. Particulars: Gynecologic cancer cell panel viability, ATPlite luminescence, 48 h; series mostly up to 57.5 µM. The procedure, abridged:
as §1

A short description of test [1]: Drug repurposing screens with cells derived from glioblastoma tumor samples (AID 1345199). Also: nearly all actives have a fitted effect of over 40% in size. Also: potency is read from the fitted curve at half-maximal effect. As to activity, negative = cell killing: % is scaled to controls: 0 for no effect and ±100 for the full control effect. The settings on record: GBM patient neurospheres viability, ATP luminescence, 48 h. In short, it runs like this:
(§2)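 Four patient lines of CD133+ GBM neurospheres were screened at several concentrations; hits were retested in those lines plus three slower-growing GBM lines, using 48-hour treatment and ATP-based viability.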

A further test concerns astro. The test is described as above. The settings on record: viability, ATP luminescence, 48 h; series mostly up to 45.9 µM. The procedure, abridged: as §2
The subject of another test is SKOV3. In words: Primary qHTS to identify gynecologic anti-cancer compounds using libraries of approved drugs and bioactive compounds (AID 1345084). Also: nearly all actives have a fitted effect of over 55% in size. Also: potency is read from the fitted curve at half-maximal effect. Particulars: Gynecologic cancer cell panel viability, ATPlite luminescence, 48 h; series mostly up to 57.5 µM. In short, it runs like this:
as §1

Test [2] has as its target Nuclear receptor subfamily 1 group I member 2 (Rattus norvegicus) (UniProt Q9R1A7). Description: qHTS assay for small molecule activators of the rat pregnane X receptor (rPXR) signaling pathway (AID 651751; call rule not given here; also: 0% is about no effect). Particulars: rPXR reporter cells, luciferase (One-Glo), 24 h.
Test [3] in a line: qHTS assay for small molecule activators of the human pregnane X receptor (PXR) signaling pathway (AID 720659; call rule not given here; also: 0% is about no effect).
The mark [4] stands for this setting: at 45.9 µM (top of the series), tumour line B.
Setting [5] is: at 45.9 µM (top of the series), tumour line D.
[6] abbreviates: at 46.1 µM (top of the series), tumour line C.
[7] abbreviates: at 46 µM (top of the series), tumour line A.
Setting [8] is: at 91.6 µM (top of the series), tumour line B.
Where [9] appears, read: at 91.6 µM (top of the series), tumour line D.
Setting [10] is: at 99.2 µM (top of the series), tumour line C.
The mark [11] stands for this setting: at 91.6 µM (top of the series), tumour line A.

Nuclear receptor subfamily 1 group I member 2 (Rattus norvegicus), sequence (Q9R1A7 whole entry, looked up): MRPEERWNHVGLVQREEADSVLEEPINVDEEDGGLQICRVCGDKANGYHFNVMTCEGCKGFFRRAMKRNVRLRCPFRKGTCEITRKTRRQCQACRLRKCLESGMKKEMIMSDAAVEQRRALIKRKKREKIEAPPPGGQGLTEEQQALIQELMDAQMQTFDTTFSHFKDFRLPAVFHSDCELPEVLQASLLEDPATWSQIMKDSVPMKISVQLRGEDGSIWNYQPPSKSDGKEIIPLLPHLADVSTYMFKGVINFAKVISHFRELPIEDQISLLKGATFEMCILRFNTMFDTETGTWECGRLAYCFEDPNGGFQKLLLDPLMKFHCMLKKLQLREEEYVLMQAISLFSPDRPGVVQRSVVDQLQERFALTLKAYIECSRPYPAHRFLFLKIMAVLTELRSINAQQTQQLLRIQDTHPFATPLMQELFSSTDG

Take `CC(=O)N(CC(O)CO)c1c(I)c(C(=O)NCCO)c(I)c(C(=O)NCC(O)CO)c1I` (stereo unspecified): the Potency entry with PA-1, in the test on Tov-21-G, in the test with Tov112D and in the test on astro was “inactive” throughout. Further, the activity, negative = cell killing is -10.8% in test [1] (setting [4]), 12.9% in test [1] (setting [5]) and -5.5% in test [1] (setting [6]).

For `CCCCCCCCCCCCCCCC[N+](C)(C)Cc1ccccc1`, the Potency is 15.8 µM (active) in the test on PA-1 and 12.6 µM (active) in the test with astro.

Regarding `O=C(O)[C@H](O)[C@@H](O)[C@H](O[C@@H]1O[C@H](CO)[C@H](O)[C@H](O)[C@H]1O)[C@H](O)CO`, the Potency result in the test on PA-1, in the test with Tov-21-G, in the test with Tov112D and in the test with astro was “inactive” in each case. The activity, negative = cell killing in test [1] (at 20 µM (top of the series), tumour line C) is -12.3%; in test [1] (at 21.2 µM (top of the series), tumour line B) it was -2.57%; in test [1] (at 21.2 µM (top of the series), tumour line D) it was -4.25%; in test [1] (at 21.3 µM (top of the series), tumour line A), -22.9%.

In the case of `CC(=O)Nc1ccc(S(=O)(=O)Nc2cc(C)on2)cc1`, the Potency entry with PA-1, in the test on Tov-21-G, in the test on Tov112D and with astro was “inactive” each time. The figures for the activity, negative = cell killing in test [1] (setting [4]), in test [1] (setting [5]) and in test [1] (setting [6]) were 4.82%, -21% and -0.236%, respectively.

For `CC(=O)/C=C/C=C1/C2CCC(C2)C1(C)C` (stereo unspecified), the Potency entry with SKOV3, with Tov-21-G and with Tov112D was “inactive” each time.

As for `Nc1ncnc2nc[nH]c12`, the Potency entry in the test on PA-1, in the test on Tov-21-G, in the test with Tov112D and in the test on astro was “inactive” throughout. Also, the activity, negative = cell killing in test [1] (setting [4]) was 11.8%; in test [1] (setting [5]), 4.13%; in test [1] (setting [7]) it was -8.57%; in test [1] (setting [6]), 8.85%.

With `COC(=O)c1c(Cl)c(Cl)c(C(=O)OC)c(Cl)c1Cl`, the Potency entry with PA-1, in the test with Tov-21-G, with Tov112D and with astro was “inactive” each time. Also, the activity, negative = cell killing was -13.9% in test [1] (setting [8]), -16.3% in test [1] (setting [9]) and -5.72% in test [1] (setting [10]). Besides, the max response in test [2] was 2.2%.

In the case of `CC(=O)Oc1ccc(C2(c3ccc(OC(C)=O)cc3)Oc3ccccc3NC2=O)cc1`, the results for the Potency (in the test on PA-1; with Tov-21-G; in test [1] (tumour line A)) were 31.6 µM (active), 22.4 µM (active) and 22.4 µM (active), respectively. Besides, the activity, negative = cell killing in test [1] (setting [4]) is -28.4%.

For the compound `C[C@H]1NCc2cc(-c3ccc4c(=O)c(C(=O)O)cn(C5CC5)c4c3OC(F)F)ccc21`, the Potency entry in the test with PA-1, with Tov-21-G, in the test on Tov112D and in the test on astro was “inactive” throughout. Moreover, the activity, negative = cell killing in test [1] (setting [4]) was 3.7%; in test [1] (setting [5]), 27.3%; in test [1] (setting [7]), -27.3%; in test [1] (setting [6]) it was -18%.

Take `C1=CC2C3C=CC(C3)C2C1` (stereo unspecified): the Potency result in the test with PA-1, in the test on Tov-21-G, with Tov112D and in the test on astro was “inactive” throughout. The activity, negative = cell killing in test [1] (setting [11]) is -19.8%; in test [1] (setting [8]), -14.6%; in test [1] (setting [9]), -19.1%; in test [1] (setting [10]), 15.3%. In test [2], the max response is 2.57%. The compound was called inactive in test [3].

For `O=C(CO)[C@@H](O)[C@H](O)[C@@H](O)CO`, the Potency result with PA-1, with Tov-21-G, with Tov112D and in the test with astro was “inactive” each time. For the same compound, the activity, negative = cell killing in test [1] (setting [4]) was 4.08%; in test [1] (setting [5]), -8.89%; in test [1] (setting [7]), -12.2%; in test [1] (setting [6]), 8.07%.

Regarding `c1ccc2occc2c1`, the Potency result in the test on PA-1, in the test on Tov-21-G, in the test on Tov112D and in the test on astro was “inactive” throughout. Besides, the activity, negative = cell killing in test [1] (setting [11]) is -19.3%; in test [1] (setting [8]), -4.88%; in test [1] (setting [9]), -16%; in test [1] (setting [10]), 4.01%. Besides, in test [2], the max response was 2.28% and 7.63% and -1.22%.

On to `Cc1ccc(Cl)c(OCC(O)CNC(C)(C)C)c1` (stereo unspecified), for which, in the test on SKOV3, the Potency entry is “inactive”.

As to `O=C(O)CNC(=O)CNC(=O)CNC(=O)CSC(=O)c1ccccc1`, the Potency entry in the test with PA-1, in the test with Tov-21-G, with Tov112D and with astro was “inactive” throughout. Besides, the activity, negative = cell killing is 2.75% in test [1] (setting [4]), -4.9% in test [1] (setting [5]), -23.1% in test [1] (setting [7]) and -10.1% in test [1] (setting [6]).
